This passage reports Potency and outcome results from PubChem BioAssay (Tox21).

Assay [1] can be described thus: Nuclear factor erythroid 2-related factor 2/antioxidant responsive element (Nrf2/ARE) small molecule agonists: qHTS cell viability counter screen in human keratinocytes (AID 1919968; active = well fitted curve in the direction sought with a large enough effect in the repeat runs; an effect the other way counts as inactive or inconclusive; also: nearly all actives have a fitted effect of over 55% in size; also: potency is read from the fitted curve at half-maximal effect). In outline: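 Seed 1,500 KeratinoSens cells per well, then incubate 5 h at 37 C/5% CO2. Add compounds in DMSO and incubate 23 h. Add CellTiter-Fluor, wait 1 h and read fluorescence.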
In general terms: Quantitative high-throughput screening tests each substance at several concentrations.

The nature of assay [2]: Nuclear factor erythroid 2-related factor 2/antioxidant responsive element (Nrf2/ARE) small molecule agonists: luciferase reporter gene qHTS assay in human keratinocytes (AID 1919969). Also: nearly all actives have a fitted effect of over 35% in size. Also: potency is read from the fitted curve at half-maximal effect.
Assay [3] addresses Gonadotropin-releasing hormone receptor (Homo sapiens) (UniProt P30968). The experiment in a line: Human gonadotropin-releasing hormone receptor (GnRHR) small molecule agonists, calcium flux assay in GnRHR-HEK293 cells (AID 1920063). Also: nearly all actives have a fitted effect of over 35% in size. In outline: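 Cells: HEK293 stably expressing human GnRHR. Steps: overnight (18 h) culture, 1 h calcium dye loading at 37 C, compound addition, kinetic fluorescence read at 480/540 nm. Each compound tested at 15 concentrations in triplicate.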
(In general: A change in cytosolic calcium serves as a functional read-out for many receptors and channels.)

In assay [4] the target is KiSS-1 receptor (Homo sapiens) (UniProt Q969F8). As to the kind of experiment: Human kisspeptin (KISS1R) small molecule agonists, calcium flux assay in KISS1R-HEK293 cells (AID 1920064; active = well fitted curve in the direction sought with a large enough effect in the repeat runs; an effect the other way counts as inactive or inconclusive). In outline:
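Cells plated and incubated 18 h; dye added, 1 h at 37 C; compounds in DMSO pinned in; signal read at 480/540 nm every second for 3 min. Each compound tested at 15 concentrations in triplicate.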

Assay [5] can be described thus: G protein-coupled receptor (GPCR) small molecule agonists, calcium flux assay: HEK293 wild type cell line counter screen (AID 1920065). In outline:
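Counter-screen of the Tox21 10K library for non-specific calcium release: dye-loaded cells received compounds in DMSO and were monitored by kinetic fluorescence (480/540 nm, 3 min). Fifteen concentrations, run in triplicate.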

Assay [6] is described as follows: p53 small molecule agonists, cell-based qHTS assay with human liver microsomes (AID 1963577).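 Also: p53 response element beta-lactamase reporter cells with liver microsomes plus NADPH.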 In outline:
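In this qHTS, p53 response-element beta-lactamase cells receive test compound together with a microsome/NADPH activating system (0.5 mg/mL final each) and are incubated 16 h at 37 C before LiveBLAzer fluorescence detection.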

Assay [7] is described as follows: p53 small molecule agonists, cell-based qHTS assay with rat liver microsomes (AID 1963578). In outline: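 Agonist mode in p53RE-bla reporter cells, with compounds co-incubated 16 h at 37 C alongside 0.5 mg/mL rat liver microsomes and 0.5 mg/mL NADPH (final), followed by a 2 h LiveBLAzer detection step.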
Assay [8] in a line: p53 small molecule agonists, cell-based qHTS assay with human liver microsomes: qHTS cell viability counter screen (AID 1963579). Also: nearly all actives have a fitted effect of over 45% in size. In outline: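 Metabolically activated exposure: compounds, human liver microsomes and NADPH (0.5 mg/mL final apiece) were added to p53RE-bla cells seeded 5 h earlier, left 16 h at 37 C, and then assessed for viability by CellTiter-Glo luminescence.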

Assay [9] in a line: p53 small molecule agonists, cell-based qHTS assay with rat liver microsomes: qHTS cell viability counter screen (AID 1963580). Also: nearly all actives have a fitted effect of over 45% in size. In outline: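 Viability is assessed in parallel with the p53 reporter read: HCT-116 p53RE-bla cells receive compounds plus rat microsomes and NADPH (0.5 mg/mL final apiece), incubate 16 h at 37 C, and then CellTiter-Glo luminescence is recorded.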
The nature of assay [10]: p53 small molecule agonists, cell-based qHTS assay: qHTS cell viability counter screen (AID 1963581). Also: nearly all actives have a fitted effect of over 45% in size. In outline:
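Cells: HCT-116 with p53 response element-driven beta-lactamase. Treatment: 16 h, 37 C, compounds in DMSO. Read: CellTiter-Glo luminescence after 30 min RT.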

The nature of assay [11]: p53 small molecule agonists, cell-based qHTS assay (AID 1963582; active = well fitted activation curve with a large enough effect in the signal ratio in the repeat runs, not every such curve was filed as active; the % refers to the signal ratio). The procedure, abridged: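 Quantitative HTS in p53RE-bla cells: after a 5 h settling period, compounds delivered in DMSO were left on cells for 16 h at 37 C, and reporter induction was measured as fluorescence following 2 h substrate loading.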
Assay [12] can be described thus: cAMP Responsive Elements (CRE) small molecule agonists, cell-based qHTS assay (AID 1963590). In outline:
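Agonist mode qHTS in CRE-bla HEK 293T cells: compounds dosed from DMSO for 3 h at 37 C/5% CO2, followed by LiveBLAzer B/G FRET substrate for 2 h at room temperature.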

The nature of assay [13]: cAMP Responsive Elements (CRE) small molecule antagonists, cell-based qHTS assay (AID 1963591; active = well fitted inhibition curve with a large enough effect in the signal ratio in the repeat runs, not every such curve was filed as active; the % refers to the signal ratio). In outline:
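Antagonist mode: test compounds are co-incubated with the adenylyl cyclase activator NKH477 (0.25 uM final) on CRE-bla HEK293T cells for 3 h at 37 °C, followed by LiveBLAzer substrate loading.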

The target in assay [14] is Beta-2 adrenergic receptor (Homo sapiens) (UniProt P07550). As to the kind of experiment: Adrenergic beta2 receptor (ADRB2) small molecule antagonists, cell-based qHTS assay (AID 1963592). Also: nearly all actives have a fitted effect of over 50% in size. Also: potency is read from the fitted curve at half-maximal effect. In outline:
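Cells (CHO, stable ADRB2 overexpression) incubated 18-20hr at 37C; compounds added from DMSO; agonist mix (1nM isoproterenol, 100uM IBMX, 25uM Ro-20-1724) added; 0.5hr RT; d2-cAMP and anti-cAMP-cryptate added; 1hr RT; 665/615 nm read.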

Assay [15] concerns the target D(2) dopamine receptor (Homo sapiens) (UniProt P14416). As to the kind of experiment: Dopamine D2 receptor (DRD2) small molecule antagonists, cell-based qHTS assay (AID 1963595; active = well fitted inhibition curve with a large enough effect in the signal ratio in the repeat runs, with a control signal flat; the % refers to the signal ratio). The procedure, abridged:
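DRD2-HEK293; 0.1 mM Ro20-1724; cpd 10 min RT; NKH477 200 nM + quinpirole 12 nM, 30 min RT; HTRF cAMP (cAMP-d2/anti-cAMP cryptate), 665/620 nm ratio after 1 h.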

Assay [16] has as its target 5-hydroxytryptamine receptor 2A (Homo sapiens) (UniProt P28223). As to the kind of experiment: 5-hydroxytryptamine receptor 2A (HTR2A) small molecule agonists, cell-based qHTS assay (AID 1963587). Also: nearly all actives have a fitted effect of over 30% in size. Also: potency is read from the fitted curve at half-maximal effect. The procedure, abridged:
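CHO cells stably expressing human HTR2A, plated 18 h, loaded with calcium dye 1 h at 37 C. Agonist mode: compounds added and intracellular calcium fluorescence recorded kinetically for 2 min at 1 sec intervals.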

Assay [17] addresses Muscarinic acetylcholine receptor M1 (Homo sapiens) (UniProt P11229). The experiment in a line: Cholinergic receptor muscarinic 1 (CHRM1) small molecule antagonists, cell-based qHTS assay (AID 1963588). Also: nearly all actives have a fitted effect of over 40% in size. In outline:
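CHRM1-CHO calcium-flux assay, antagonist mode. Cells were seeded 18 h, dye-loaded 1 h at 37 C and given compound for 5 min at RT, then acetylcholine was added at 50nM. FDSS fluorescence was read 3 min; 15 concentrations, three runs.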

The target is the same in assay [18]. As to the kind of experiment: Cholinergic receptor muscarinic 1 (CHRM1) small molecule agonists, cell-based qHTS assay (AID 1963589). Also: nearly all actives have a fitted effect of over 35% in size. In outline: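 Agonist-mode qHTS in CHO cells stably carrying human muscarinic M1. Intracellular calcium is tracked by fluorescence every second after compound transfer; each compound runs at 15 concentrations in three independent runs.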

Assay [19] addresses Beta-2 adrenergic receptor (Homo sapiens) (UniProt P07550). The experiment in a line: Adrenergic beta2 receptor (ADRB2) small molecule agonists, cell-based qHTS assay (AID 1963593).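 Also: CHO cells stably overexpressing human ADRB2.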 The procedure, abridged:
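CHO cells stably over-expressing ADRB2 were plated overnight at 37C, then dosed with compounds plus a stimulation mix containing 100uM IBMX and 25uM Ro-20-1724 for 0.5hr at room temperature. cAMP was measured by HTRF competition, 1hr.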

The target in assay [20] is D(2) dopamine receptor (Homo sapiens) (UniProt P14416). The experiment in a line: Dopamine D2 receptor (DRD2) small molecule agonists, cell-based qHTS assay (AID 1963594). Also: nearly all actives have a fitted effect of over 35% in size. In outline:
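HEK293 cells stably expressing human DRD2, pre-treated with PDE inhibitor Ro20-1724 (0.1 mM final) and compound 10 min at room temperature, then stimulated with NKH477 (200nM […]) for 30 min. cAMP read by HTRF (665/620 nm).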

Inconclusive results are not listed. Active and inactive are the calls of the source. Unless noted, calls follow the shape of the full dose curve.

Chain of 5-hydroxytryptamine receptor 2A (Homo sapiens) (P28223 whole entry, looked up): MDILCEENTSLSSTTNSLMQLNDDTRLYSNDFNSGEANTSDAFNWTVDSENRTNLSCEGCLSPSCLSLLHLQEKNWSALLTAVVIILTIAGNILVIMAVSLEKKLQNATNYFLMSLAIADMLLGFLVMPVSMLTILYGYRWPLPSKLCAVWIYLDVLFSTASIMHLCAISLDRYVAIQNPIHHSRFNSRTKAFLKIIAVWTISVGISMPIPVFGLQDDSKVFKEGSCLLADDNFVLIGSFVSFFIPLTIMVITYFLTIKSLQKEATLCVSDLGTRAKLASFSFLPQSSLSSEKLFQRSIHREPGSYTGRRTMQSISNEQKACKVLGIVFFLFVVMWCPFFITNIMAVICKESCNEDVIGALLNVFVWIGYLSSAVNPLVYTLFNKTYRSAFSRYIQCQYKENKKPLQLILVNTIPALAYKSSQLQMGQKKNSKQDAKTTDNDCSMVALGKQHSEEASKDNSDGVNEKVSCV
Chain of KiSS-1 receptor (Homo sapiens) (Q969F8 whole entry, looked up): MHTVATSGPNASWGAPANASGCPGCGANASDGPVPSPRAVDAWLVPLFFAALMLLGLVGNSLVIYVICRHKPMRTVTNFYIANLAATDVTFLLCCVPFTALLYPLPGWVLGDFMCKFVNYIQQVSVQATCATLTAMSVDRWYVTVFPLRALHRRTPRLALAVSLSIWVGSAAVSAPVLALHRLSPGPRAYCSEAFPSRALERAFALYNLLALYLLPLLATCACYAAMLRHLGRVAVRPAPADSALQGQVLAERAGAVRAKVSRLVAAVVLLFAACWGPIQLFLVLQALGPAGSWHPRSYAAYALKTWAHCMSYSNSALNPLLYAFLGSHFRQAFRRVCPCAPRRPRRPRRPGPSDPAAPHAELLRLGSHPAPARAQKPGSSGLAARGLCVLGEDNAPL
Chain of Beta-2 adrenergic receptor (Homo sapiens) (P07550 whole entry, looked up): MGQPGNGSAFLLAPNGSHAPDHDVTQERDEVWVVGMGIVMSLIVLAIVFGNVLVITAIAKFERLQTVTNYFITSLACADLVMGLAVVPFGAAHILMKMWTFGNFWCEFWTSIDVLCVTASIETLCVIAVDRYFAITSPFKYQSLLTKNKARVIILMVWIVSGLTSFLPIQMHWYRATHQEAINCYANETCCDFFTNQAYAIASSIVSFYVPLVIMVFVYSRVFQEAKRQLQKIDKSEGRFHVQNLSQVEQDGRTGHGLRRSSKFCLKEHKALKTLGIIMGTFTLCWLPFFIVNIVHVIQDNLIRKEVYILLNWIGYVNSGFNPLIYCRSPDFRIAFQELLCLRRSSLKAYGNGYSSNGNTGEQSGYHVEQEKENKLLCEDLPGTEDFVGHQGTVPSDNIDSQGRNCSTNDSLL
Chain of D(2) dopamine receptor (Homo sapiens) (P14416 whole entry, looked up): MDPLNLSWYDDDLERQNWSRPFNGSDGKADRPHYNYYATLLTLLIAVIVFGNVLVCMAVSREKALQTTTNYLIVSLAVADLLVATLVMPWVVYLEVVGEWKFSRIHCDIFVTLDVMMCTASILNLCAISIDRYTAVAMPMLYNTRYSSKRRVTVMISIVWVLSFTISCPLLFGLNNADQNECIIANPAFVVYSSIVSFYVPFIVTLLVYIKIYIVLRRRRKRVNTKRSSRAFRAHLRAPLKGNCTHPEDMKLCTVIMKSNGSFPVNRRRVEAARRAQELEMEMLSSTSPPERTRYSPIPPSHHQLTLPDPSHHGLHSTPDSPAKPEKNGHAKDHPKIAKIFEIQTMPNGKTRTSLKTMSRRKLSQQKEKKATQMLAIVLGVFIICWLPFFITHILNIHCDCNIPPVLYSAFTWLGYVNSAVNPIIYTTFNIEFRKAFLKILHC
Chain of Gonadotropin-releasing hormone receptor (Homo sapiens) (P30968 whole entry, looked up): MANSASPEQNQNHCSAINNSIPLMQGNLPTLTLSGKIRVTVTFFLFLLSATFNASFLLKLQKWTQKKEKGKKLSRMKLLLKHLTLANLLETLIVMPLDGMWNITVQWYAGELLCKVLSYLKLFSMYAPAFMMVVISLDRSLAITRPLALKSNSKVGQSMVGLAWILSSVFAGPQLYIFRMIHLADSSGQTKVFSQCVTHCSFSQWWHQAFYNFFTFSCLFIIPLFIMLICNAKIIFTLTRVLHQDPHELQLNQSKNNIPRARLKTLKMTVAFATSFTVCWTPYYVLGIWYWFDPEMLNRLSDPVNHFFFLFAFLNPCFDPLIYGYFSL
Chain of Muscarinic acetylcholine receptor M1 (Homo sapiens) (P11229 whole entry, looked up): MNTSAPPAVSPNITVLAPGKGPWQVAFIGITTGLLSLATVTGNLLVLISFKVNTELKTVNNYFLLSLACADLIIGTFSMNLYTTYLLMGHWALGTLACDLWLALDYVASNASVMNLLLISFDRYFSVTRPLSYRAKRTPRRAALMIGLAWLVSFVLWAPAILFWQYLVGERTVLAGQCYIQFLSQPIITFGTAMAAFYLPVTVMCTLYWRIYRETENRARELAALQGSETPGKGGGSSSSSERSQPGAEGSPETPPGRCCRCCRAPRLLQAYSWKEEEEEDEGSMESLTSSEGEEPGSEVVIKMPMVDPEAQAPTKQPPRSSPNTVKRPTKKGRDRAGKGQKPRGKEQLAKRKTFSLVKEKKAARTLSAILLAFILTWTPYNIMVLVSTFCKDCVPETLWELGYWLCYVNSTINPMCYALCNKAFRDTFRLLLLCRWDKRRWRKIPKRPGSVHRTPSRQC

As for `Nc1nc(N)nc(-c2cc(Cl)ccc2Cl)n1`, the Potency result in assay [1], in assay [2], in [3], in [6], in assay [7] and in assay [8] was “inactive” throughout. Further, the Potency result in [9], in assay [10], in assay [11], in assay [12], in [13] and in assay [14] was “inactive” throughout. Moreover, the Potency entry in assay [15] is “inactive”. Besides, the outcome in assay [4] and in [5] was inactive.
In the case of `Cc1ccc2nc(N)[nH]c(=O)c2c1Sc1ccncc1`, the Potency result in assay [1], in assay [2], in assay [3], in assay [6], in [7] and in [8] was “inactive” each time. Also, the Potency result in assay [9], in [10], in [16], in assay [17], in assay [18] and in [12] was “inactive” throughout. For the same compound, the Potency entry in [13], in [14], in [19], in [20] and in assay [15] was “inactive” each time. In addition, the result in assay [4] and in assay [5] was inactive.
`Cc1c(C)c([N+](=O)[O-])c(C(C)(C)C)c([N+](=O)[O-])c1C`: the Potency entry in [1], in assay [2], in assay [3], in assay [6], in assay [7] and in assay [8] was “inactive” each time. Further, the Potency result in assay [9], in assay [10], in [16], in assay [17], in [18] and in [12] was “inactive” throughout. Moreover, the Potency entry in assay [13], in [14], in assay [20] and in [15] was “inactive” throughout. Also, the result in assay [4] and in assay [5] was inactive.
With `C=CCNc1nc(NCC=C)nc(N2CCN(C(c3ccc(F)cc3)c3ccc(F)cc3)CC2)n1`, the figures for the Potency in [1], in [16] and in assay [14] were 4.22 µM (active), 2.68 µM (active) and 11.9 µM (active), respectively. For the same compound, the Potency entry in assay [2], in assay [3], in assay [6], in [7], in assay [8] and in assay [9] was “inactive” in each case. Moreover, the Potency result in assay [10], in assay [17], in assay [18], in assay [12], in assay [13] and in [20] was “inactive” each time. For the same compound, the Potency entry in assay [15] is “inactive”. Also, the outcome in assay [4] and in assay [5] was inactive.
For `On1nnc2ccccc21`, the Potency result in [1], in assay [2], in [3], in assay [6], in assay [7] and in [8] was “inactive” each time. Moreover, the Potency entry in assay [9], in assay [10], in assay [16], in assay [17], in assay [18] and in assay [12] was “inactive” in each case. For the same compound, the Potency result in assay [13], in assay [14], in [20] and in assay [15] was “inactive” each time. Further, the result in assay [4] and in assay [5] was inactive.
Regarding `CCCCc1ccc(N)cc1`, the Potency result in [1], in assay [2], in assay [3], in assay [6], in assay [7] and in assay [8] was “inactive” each time. For the same compound, the Potency entry in assay [9], in [10], in assay [16], in assay [17], in [18] and in [12] was “inactive” throughout. Further, the Potency result in [13], in assay [14] and in assay [20] was “inactive” each time. Moreover, the result in assay [4] and in assay [5] was inactive.
Turning to `Cc1ccc2c(c1[N+](=O)[O-])C(=O)c1ccccc1C2=O`, the Potency result in assay [1], in [3], in assay [6], in [7], in [8] and in assay [9] was “inactive” each time. For the same compound, the Potency result in assay [10], in assay [16], in assay [17], in [18], in assay [13] and in assay [14] was “inactive” throughout. The Potency entry in assay [19] and in assay [15] was “inactive” throughout. In addition, the Potency in [2] was 16.9 µM (active). Moreover, the result in [4] and in assay [5] was inactive.
`C/C(=N\O)c1ccc(OCC(=O)N2CCCCC2)cc1`: the Potency result in [1], in assay [3], in assay [6], in [7], in assay [8] and in [9] was “inactive” in each case. Moreover, the Potency result in [10], in assay [16], in assay [17], in [18], in assay [12] and in assay [13] was “inactive” throughout. Besides, the Potency result in [19], in assay [20] and in [15] was “inactive” each time. The Potency in [2] was 11.9 µM (active). The outcome in assay [4] and in assay [5] was inactive.
